Reference: PubChem BioAssay
Activity calls are given as the source filed them.

Key:
[1] = small molecules captured by biotinylated probe aFSTL3 – biochemical, small-molecule microarray, fluorescence 635/667, stem cell growth factor project, primary screen (AID 1064); details: higher = more signal;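 note: measures binding of the biotinylated anti-FSTL3 antibody to printed compounds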
[2] = binders from COS7 lysate, DM2A8 probe, primary screen, torsin A project, cell lysate, small-molecule microarray, fluorescence 635/667 (AID 1065); details: higher = more signal, COS7 lysate expressing mutant human TOR1A
[3] = small molecules captured by biotinylated probe aFGF2 – biochemical, small-molecule microarray, fluorescence 635/667, stem cell growth factor project, primary screen (AID 1067); details: higher = more signal;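 note: measures binding of biotinylated aFGF2 protein to printed compounds on slides; z-score merges feature fluorescence and signal-to-noise across triplicate slides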
[4] = small molecules captured by biotinylated probe aFGF10 – biochemical, small-molecule microarray, fluorescence 635/667, stem cell growth factor project, primary screen (AID 1071); details: higher = more signal;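 note: score merges 667 nm spot intensity and signal to noise from triplicate slides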
[5] = target: Neurogenic locus notch homolog protein 2 (Homo sapiens) (UniProt Q04721); test: small molecules binding Notch2 protein – biochemical, small-molecule microarray, 635 nm fluorescence, stem cell growth factors, primary screen (AID 1073); details: higher = more signal
[6] = target: Pro-neuregulin-1, membrane-bound isoform (Homo sapiens) (UniProt Q02297); test: small molecules binding neuregulin-1 protein – biochemical, small-molecule microarray, fluorescence 635/667, psychiatric disease protein project, primary screen (AID 1075); details: NRG1 binding, 635 nm fluorescence, higher = more signal;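 note: score combines 667 nm spot fluorescence with signal to noise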
Pro-neuregulin-1, membrane-bound isoform (Homo sapiens), sequence (Q02297 whole entry, looked up, the tested form may be a part, canonical isoform): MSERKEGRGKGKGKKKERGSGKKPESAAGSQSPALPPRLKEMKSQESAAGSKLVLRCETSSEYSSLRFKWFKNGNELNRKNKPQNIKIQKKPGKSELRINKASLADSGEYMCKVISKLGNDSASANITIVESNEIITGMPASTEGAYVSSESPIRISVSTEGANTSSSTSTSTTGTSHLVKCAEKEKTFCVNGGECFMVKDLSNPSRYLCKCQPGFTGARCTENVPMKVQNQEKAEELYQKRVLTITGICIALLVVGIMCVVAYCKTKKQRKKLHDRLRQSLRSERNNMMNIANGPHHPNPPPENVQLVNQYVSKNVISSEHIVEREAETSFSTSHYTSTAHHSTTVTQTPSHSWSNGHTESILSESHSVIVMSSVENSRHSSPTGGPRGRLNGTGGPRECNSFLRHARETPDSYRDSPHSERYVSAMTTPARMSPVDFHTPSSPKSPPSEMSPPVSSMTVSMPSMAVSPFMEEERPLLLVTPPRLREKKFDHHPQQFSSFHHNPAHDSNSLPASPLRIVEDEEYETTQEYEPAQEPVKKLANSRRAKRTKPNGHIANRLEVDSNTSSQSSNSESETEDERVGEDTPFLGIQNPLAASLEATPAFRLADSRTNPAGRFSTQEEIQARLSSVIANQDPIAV

[7] = system: Neuregulin-1 EGF-like domain; test: small molecules binding NRG1 EGF domain – biochemical, small-molecule microarray, 635 nm fluorescence, primary screen (AID 1081); details: higher = more signal;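 note: binding of the protein to compounds printed on small-molecule microarray slides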
[8] = FRG1 expression reporter modulators in myotubes – cell-based, C2C12 myotubes, firefly/Renilla luciferase, luminescence, FRG1 inhibition for FSHD, primary screen (AID 1084); details: FRG1 promoter luciferase, higher = more signal, called active from +8 up or from −8 down
[9] = small molecules captured by biotinylated probe aFST – biochemical, small-molecule microarray, fluorescence 635/667, stem cell growth factor project, primary screen (AID 1086); details: higher = more signal;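 note: score merges 667 nm fluorescence with signal-to-noise of each printed compound spot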
[10] = binders of probe aHhip on microarray, primary screen, stem cell growth factor project, biochemical, small-molecule microarray, fluorescence 635/667 (AID 1087); details: higher = more signal;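 note: score merges spot fluorescence at 667nm with spot signal to noise ratio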
[11] = system: PRMT1 (protein arginine N-methyltransferase 1); test: small molecules binding arginine methyltransferase PRMT1 – biochemical, small-molecule microarray, 635 nm fluorescence, primary screen (AID 1088); details: higher = more signal;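 note: binding of Prmt1 protein to compounds spotted on small-molecule microarray slides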
[12] = growth effects on S. cerevisiae YJM789 – YJM789 clinical isolate, OD600, 24 h, basal, primary screen (AID 1089); details: higher = more signal, called active from +8 up or from −8 down;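 note: growth of clinical yeast isolate S. cerevisiae YJM 789 seeded 1000 cells per well; test concentration not given here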
[13] = S. pombe growth modifiers, basal conditions – strain 972, OD600, 24 h, no modulator, primary screen (AID 1090);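 note: basal condition with compound alone and no growth modifier present; test concentration not given here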; details: S. pombe 972 growth, higher = more signal, called active from +8 up or from −8 down
[14] = budding yeast growth modifiers under rapamycin – strain BY4716, OD600, 96 h, primary screen (AID 1091); note: test concentration not given here; details: S. cerevisiae BY4716 + rapamycin, higher = more signal, called active from +8 up or from −8 down
[15] = target: Torsin-1A-interacting protein 2 (Homo sapiens) (UniProt Q8NFQ8); test: small molecules binding lysate-expressed LULL1 – cell lysate, human LULL1 lysate, 635/667 nm fluorescence, primary screen (AID 1092); details: small-molecule microarray, hLULL1 lysate binding, 635 nm fluorescence; higher = more signal;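 note: probe is lysate of COS7 cells overexpressing human LULL1; score merges per-feature 667 nm fluorescence with signal-to-noise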
Torsin-1A-interacting protein 2 (Homo sapiens), sequence (Q8NFQ8 whole entry, looked up): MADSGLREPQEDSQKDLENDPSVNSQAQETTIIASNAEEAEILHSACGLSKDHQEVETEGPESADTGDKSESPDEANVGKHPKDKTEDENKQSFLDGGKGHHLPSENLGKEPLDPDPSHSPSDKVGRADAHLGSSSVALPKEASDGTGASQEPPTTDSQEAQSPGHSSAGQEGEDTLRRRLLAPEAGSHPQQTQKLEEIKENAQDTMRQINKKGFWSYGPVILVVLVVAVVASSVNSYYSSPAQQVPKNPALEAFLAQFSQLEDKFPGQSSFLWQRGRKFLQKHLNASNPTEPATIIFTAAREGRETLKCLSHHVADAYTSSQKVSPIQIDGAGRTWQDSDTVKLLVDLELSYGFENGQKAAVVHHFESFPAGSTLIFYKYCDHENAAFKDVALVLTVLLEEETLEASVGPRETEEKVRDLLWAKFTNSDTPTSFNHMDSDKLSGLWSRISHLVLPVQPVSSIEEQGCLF

[16] = optical density change of DRC41 E. coli – strain DRC41, OD650, 24 h, E. coli filamentation project, primary screen (AID 1093);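 note: MC1000 strain lacking acrAB efflux and sulA so SOS filamentation is blocked; test concentration not given here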; details: E. coli DRC41 growth, higher = more signal, called active from +8 up or from −8 down
[17] = probe aLefty2 binding to arrayed compounds – biochemical, biotinylated probe, 635/667 nm fluorescence, primary screen (AID 1094); details: small-molecule microarray, higher = more signal;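 note: score merges spot fluorescence near 667 nm with spot signal-to-noise ratio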
[18] = system: Noggin (protein binding on small-molecule microarray); test: small molecules binding Noggin protein – biochemical, 635/667 nm fluorescence, primary screen (AID 1095); details: 635 nm fluorescence, higher = more signal;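 note: score merges 667 nm feature fluorescence with signal to noise over triplicate slides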
[19] = target: Neurogenic locus notch homolog protein 3 (Homo sapiens) (UniProt Q9UM47); test: small molecules binding NOTCH3 protein – biochemical, 635/667 nm fluorescence, primary screen (AID 1096); details: small-molecule microarray, 635 nm fluorescence, higher = more signal
Neurogenic locus notch homolog protein 3 (Homo sapiens), sequence (Q9UM47 whole entry, looked up): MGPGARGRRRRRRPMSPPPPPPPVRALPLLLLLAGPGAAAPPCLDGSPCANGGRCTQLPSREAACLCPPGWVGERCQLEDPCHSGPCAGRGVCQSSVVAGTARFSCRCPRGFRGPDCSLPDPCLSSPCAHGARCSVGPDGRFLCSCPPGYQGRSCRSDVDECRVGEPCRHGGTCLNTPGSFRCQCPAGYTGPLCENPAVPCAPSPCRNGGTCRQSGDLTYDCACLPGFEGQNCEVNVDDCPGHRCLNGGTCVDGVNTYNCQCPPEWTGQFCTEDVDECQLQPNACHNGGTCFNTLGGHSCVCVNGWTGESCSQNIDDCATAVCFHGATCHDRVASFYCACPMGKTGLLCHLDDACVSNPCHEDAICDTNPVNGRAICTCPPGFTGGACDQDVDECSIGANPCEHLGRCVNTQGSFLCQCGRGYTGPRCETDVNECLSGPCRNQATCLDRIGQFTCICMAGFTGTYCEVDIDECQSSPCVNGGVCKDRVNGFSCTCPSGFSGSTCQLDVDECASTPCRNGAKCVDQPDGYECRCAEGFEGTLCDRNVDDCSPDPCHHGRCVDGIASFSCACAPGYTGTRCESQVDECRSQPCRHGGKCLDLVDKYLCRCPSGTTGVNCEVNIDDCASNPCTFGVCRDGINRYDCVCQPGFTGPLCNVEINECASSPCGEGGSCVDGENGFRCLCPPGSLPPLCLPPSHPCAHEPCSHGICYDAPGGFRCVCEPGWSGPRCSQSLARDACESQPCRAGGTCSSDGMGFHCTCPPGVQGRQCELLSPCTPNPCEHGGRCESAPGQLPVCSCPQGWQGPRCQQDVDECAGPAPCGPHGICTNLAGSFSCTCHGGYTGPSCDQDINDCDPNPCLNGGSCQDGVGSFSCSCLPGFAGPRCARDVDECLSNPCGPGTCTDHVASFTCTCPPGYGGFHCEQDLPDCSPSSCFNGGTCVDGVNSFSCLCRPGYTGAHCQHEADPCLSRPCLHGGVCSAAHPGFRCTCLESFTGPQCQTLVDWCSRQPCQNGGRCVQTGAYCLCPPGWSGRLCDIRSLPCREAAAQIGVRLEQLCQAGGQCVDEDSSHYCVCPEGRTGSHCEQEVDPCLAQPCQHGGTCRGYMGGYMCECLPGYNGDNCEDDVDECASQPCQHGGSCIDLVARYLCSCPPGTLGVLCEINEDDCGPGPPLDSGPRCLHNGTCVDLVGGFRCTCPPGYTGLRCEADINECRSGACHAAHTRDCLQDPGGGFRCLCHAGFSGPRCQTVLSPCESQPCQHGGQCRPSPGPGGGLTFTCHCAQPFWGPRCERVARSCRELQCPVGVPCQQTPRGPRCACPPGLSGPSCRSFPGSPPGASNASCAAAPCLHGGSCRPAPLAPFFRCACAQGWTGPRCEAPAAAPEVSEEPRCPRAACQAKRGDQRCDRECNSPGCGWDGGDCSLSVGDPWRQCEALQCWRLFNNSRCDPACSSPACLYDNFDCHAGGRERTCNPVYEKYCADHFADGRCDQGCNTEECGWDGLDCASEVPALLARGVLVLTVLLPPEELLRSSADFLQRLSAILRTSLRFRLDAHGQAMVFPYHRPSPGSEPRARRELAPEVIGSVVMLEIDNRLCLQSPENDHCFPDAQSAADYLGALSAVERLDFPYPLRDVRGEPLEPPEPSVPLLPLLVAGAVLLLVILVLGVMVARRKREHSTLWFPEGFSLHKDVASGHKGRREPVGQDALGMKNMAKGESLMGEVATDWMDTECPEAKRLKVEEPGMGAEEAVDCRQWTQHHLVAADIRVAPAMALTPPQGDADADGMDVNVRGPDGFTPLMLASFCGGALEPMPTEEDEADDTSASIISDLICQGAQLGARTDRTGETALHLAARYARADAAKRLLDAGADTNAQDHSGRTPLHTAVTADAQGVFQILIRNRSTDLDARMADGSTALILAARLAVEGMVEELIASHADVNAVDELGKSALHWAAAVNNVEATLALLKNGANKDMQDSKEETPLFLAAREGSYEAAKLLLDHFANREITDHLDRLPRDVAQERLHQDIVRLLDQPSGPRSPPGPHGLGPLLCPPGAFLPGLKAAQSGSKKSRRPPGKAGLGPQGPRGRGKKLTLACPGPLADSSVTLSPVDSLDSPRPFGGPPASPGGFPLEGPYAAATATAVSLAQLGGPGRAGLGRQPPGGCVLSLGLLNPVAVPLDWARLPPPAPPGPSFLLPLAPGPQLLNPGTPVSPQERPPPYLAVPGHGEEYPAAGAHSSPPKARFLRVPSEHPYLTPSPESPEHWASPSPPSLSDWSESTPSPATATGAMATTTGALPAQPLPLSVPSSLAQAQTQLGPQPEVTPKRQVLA

[20] = probe aEGFR binding to arrayed compounds – biochemical, biotinylated probe, 635/667 nm fluorescence, primary screen (AID 1097); details: small-molecule microarray, higher = more signal;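 note: probe is a biotinylated anti-EGFR antibody binding compounds printed on slides; score combines fluorescence near 667 nm and signal to noise of each spot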

## CCC(CC)C(O)C1C=CC2C(=O)N(c3ccccc3)C(=O)C2N1Nc1ccccc1 (stereo not given)
[1]
  composite z-score: 0.525
[2]
  composite z-score: 0.814
[3]
  composite z-score: 0.21
[4]
  composite z-score: 0.974
[5]
  composite z-score: 1.62
[6]
  composite z-score: 1.94
[7]
  composite z-score: 1.27
[8]
  z-score: -1.31 (inactive)
[9]
  composite z-score: 1.42
[10]
  composite z-score: -0.216
[11]
  composite z-score: 1.49
[12]
  z-score: 0.296 (inactive)
[13]
  z-score: -0.914 (inactive)
[14]
  z-score: 0.204 (inactive)
[15]
  composite z-score: 3.53
[16]
  z-score: 0.272 (inactive)
[17]
  composite z-score: 0.503
[18]
  composite z-score: 0.403
[19]
  composite z-score: 1.07
[20]
  composite z-score: 0.228

## O=C1[C@H]2C=C(I)[C@H](C[C@@H]2OCCCCO)[C@@]12CO2
[1]
  composite z-score: -0.0695
[2]
  composite z-score: 2.01
[3]
  composite z-score: 0.209
[4]
  composite z-score: -0.484
[5]
  composite z-score: -0.542
[6]
  composite z-score: -0.456
[7]
  composite z-score: 0.576
[8]
  z-score: 0.988 (inactive)
[9]
  composite z-score: -0.174
[10]
  composite z-score: 0.162
[11]
  composite z-score: 0.9
[12]
  z-score: -1.04 (inactive)
[13]
  z-score: -0.983 (inactive)
[14]
  z-score: 0.0593 (inactive)
[15]
  composite z-score: 0.512
[16]
  z-score: -1.09 (inactive)
[17]
  composite z-score: -0.0534
[18]
  composite z-score: 0.573
[19]
  composite z-score: 0.186
[20]
  composite z-score: -0.165

## C=CC[C@]1(C(N)=O)N=C(c2ccc(OCCCO)cc2)O[C@H]1c1ccccc1
[1]
  composite z-score: 0.966
[2]
  composite z-score: -0.148
[3]
  composite z-score: -0.0286
[4]
  composite z-score: -0.0773
[5]
  composite z-score: 0.494
[6]
  composite z-score: 1.92
[7]
  composite z-score: 1.29
[8]
  z-score: -1.59 (inactive)
[9]
  composite z-score: -0.0521
[10]
  composite z-score: -0.0296
[11]
  composite z-score: 0.243
[12]
  z-score: -0.52 (inactive)
[13]
  z-score: -0.0257 (inactive)
[14]
  z-score: -0.953 (inactive)
[15]
  composite z-score: 2.17
[16]
  z-score: 0.0588 (inactive)
[17]
  composite z-score: 0.0493
[18]
  composite z-score: 0.201
[19]
  composite z-score: -0.674
[20]
  composite z-score: -0.165

## COCCOC(=O)N1C(=O)[C@@]2(c3cc(C#CC4=CCCCC4)ccc31)[C@H](c1ccc(OCCO)cc1)N1[C@H](c3ccccc3)[C@H](c3ccccc3)OC(=O)[C@H]1[C@@H]2C(=O)N1CCc2cc(OC)c(OC)cc2C1
[1]
  composite z-score: -0.16
[2]
  composite z-score: 0.36
[3]
  composite z-score: -0.0242
[4]
  composite z-score: 0.666
[5]
  composite z-score: 1.43
[6]
  composite z-score: 0.395
[7]
  composite z-score: 1.15
[8]
  z-score: -0.211 (inactive)
[9]
  composite z-score: 0.596
[10]
  composite z-score: -0.0994
[11]
  composite z-score: 1.55
[12]
  z-score: 2.47 (inactive)
[13]
  z-score: 0.535 (inactive)
[14]
  z-score: 4.01 (inactive)
[15]
  composite z-score: 1.94
[16]
  z-score: 1.96 (inactive)
[17]
  composite z-score: 0.034
[18]
  composite z-score: 0.921
[19]
  composite z-score: 1.06
[20]
  composite z-score: 0.119

## CCOC(=O)C1=C[C@@H](C(C)C)N(S(=O)(=O)c2ccc(C)cc2)[C@H]1c1ccccc1F
[1]
  composite z-score: -0.487
[2]
  composite z-score: 0.267
[3]
  composite z-score: -0.0924
[4]
  composite z-score: 0.817
[5]
  composite z-score: 1.65
[6]
  composite z-score: 1.23
[7]
  composite z-score: 1.1
[8]
  z-score: -1.83 (inactive)
[9]
  composite z-score: 0.904
[10]
  composite z-score: -0.305
[11]
  composite z-score: 1.58
[12]
  z-score: -0.413 (inactive)
[13]
  z-score: 1.51 (inactive)
[14]
  z-score: 7.3 (inactive)
[15]
  composite z-score: 2.8
[16]
  z-score: -0.816 (inactive)
[17]
  composite z-score: 0.142
[18]
  composite z-score: 0.351
[19]
  composite z-score: 1.06
[20]
  composite z-score: 0.0353

## O=C1NC(=O)C2C1C=CC(C(O)c1ccc(I)cc1)N2Nc1ccc(Cl)cc1Cl (stereo not given)
[1]
  composite z-score: 0.256
[2]
  composite z-score: -0.396
[3]
  composite z-score: -0.0085
[4]
  composite z-score: 0.29
[5]
  composite z-score: 1.43
[6]
  composite z-score: 1.49
[7]
  composite z-score: 0.991
[8]
  z-score: -0.526 (inactive)
[9]
  composite z-score: 0.794
[10]
  composite z-score: -0.321
[11]
  composite z-score: 0.265
[12]
  z-score: -9.39 (active)
[13]
  z-score: -5.52 (inactive)
[14]
  z-score: -0.806 (inactive)
[15]
  composite z-score: 2.64
[16]
  z-score: -1.3 (inactive)
[17]
  composite z-score: 0.162
[18]
  composite z-score: -0.0422
[19]
  composite z-score: 0.925
[20]
  composite z-score: -0.0953

## CCOC(=O)C1=CC[C@@H](c2ccc(C(F)(F)F)cc2)N(S(=O)(=O)c2ccc(C)cc2)[C@H]1c1ccccc1
[1]
  composite z-score: 0.371
[2]
  composite z-score: 1.4
[3]
  composite z-score: 0.0917
[4]
  composite z-score: 0.599
[5]
  composite z-score: 1.38
[6]
  composite z-score: 1.3
[7]
  composite z-score: 1.25
[8]
  z-score: -0.364 (inactive)
[9]
  composite z-score: 1.04
[10]
  composite z-score: -0.0296
[11]
  composite z-score: 1.49
[12]
  z-score: -0.641 (inactive)
[13]
  z-score: -0.482 (inactive)
[14]
  z-score: 0.363 (inactive)
[15]
  composite z-score: 2.92
[16]
  z-score: -0.617 (inactive)
[17]
  composite z-score: 0.285
[18]
  composite z-score: 0.496
[19]
  composite z-score: 1.05
[20]
  composite z-score: 0.208

## COCCOC(=O)N1C(=O)[C@@]2(c3ccccc31)[C@H](C(=O)N1CCc3cc(OC)c(OC)cc3C1)[C@H]1C(=O)O[C@H](c3ccccc3)[C@H](c3ccccc3)N1[C@@H]2c1ccc(O)cc1
[1]
  composite z-score: -0.159
[2]
  composite z-score: 0.706
[3]
  composite z-score: -0.0303
[4]
  composite z-score: 0.647
[5]
  composite z-score: 1.28
[6]
  composite z-score: 0.832
[7]
  composite z-score: 1.26
[8]
  z-score: -2.26 (inactive)
[9]
  composite z-score: -0.0345
[10]
  composite z-score: 0.0302
[11]
  composite z-score: 1.51
[12]
  z-score: -0.654 (inactive)
[13]
  z-score: 0.194 (inactive)
[14]
  z-score: 1.8 (inactive)
[15]
  composite z-score: 2.85
[16]
  z-score: 2.31 (inactive)
[17]
  composite z-score: 0.206
[18]
  composite z-score: 1.39
[19]
  composite z-score: 0.806
[20]
  composite z-score: 0.0383

## C=CC[C@]1(C(=O)N2CCOCC2)N=C(c2ccc(OCCCO)cc2)O[C@H]1c1ccccc1N=[N+]=[N-]
[1]
  composite z-score: -0.0247
[2]
  composite z-score: 0.572
[3]
  composite z-score: 0.102
[4]
  composite z-score: 0.642
[5]
  composite z-score: 1.24
[6]
  composite z-score: 1.8
[7]
  composite z-score: 1.25
[8]
  z-score: -0.322 (inactive)
[9]
  composite z-score: 1.2
[10]
  composite z-score: 0.0596
[11]
  composite z-score: 1.54
[12]
  z-score: -0.0233 (inactive)
[13]
  z-score: -1.22 (inactive)
[14]
  z-score: 0.206 (inactive)
[15]
  composite z-score: 3.45
[16]
  z-score: 0.734 (inactive)
[17]
  composite z-score: 0.405
[18]
  composite z-score: 0.752
[19]
  composite z-score: 1.11
[20]
  composite z-score: -0.0406

## CCOC(=O)C[C@H]1[C@H](OC(=O)c2cc3ccccc3oc2=O)[C@@H](NC(=O)CC(C)C)c2cc(OCCCO)ccc2N1C(=O)c1ccccc1
[1]
  composite z-score: -0.26
[2]
  composite z-score: 0.478
[3]
  composite z-score: -0.0327
[4]
  composite z-score: 0.667
[5]
  composite z-score: 0.3
[6]
  composite z-score: -0.0698
[7]
  composite z-score: 0.397
[8]
  z-score: -0.332 (inactive)
[9]
  composite z-score: 0.128
[10]
  composite z-score: 0.0373
[11]
  composite z-score: 0.983
[12]
  z-score: -0.789 (inactive)
[13]
  z-score: -0.769 (inactive)
[14]
  z-score: -0.193 (inactive)
[15]
  composite z-score: 1.52
[16]
  z-score: 2.64 (inactive)
[17]
  composite z-score: -0.0661
[18]
  composite z-score: 0.805
[19]
  composite z-score: 0.606
[20]
  composite z-score: -0.0828
